The results in this text go back to PubChem BioAssay.

Test [1] can be described thus: liver-stage malaria parasite growth inhibition, primary screen, cell-based, HepG2, luciferase luminescence, HepG2 viability (AID 624349).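 Further: 100% = mean of DMSO negative control wells on the same plate.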 As to conditions: P. berghei liver stage in HepG2, luciferase luminescence, concentration not given here; parasite load remaining: stronger effect = lower value; viability: measured here: HepG2 viability without parasites.
Test [2] can be described thus: stimulators of nuclear beta-catenin in C2C12, primary screen, imaging, WNT3A-conditioned medium, mouse C2C12, NPC library (AID 1117326; in the data active means nuclear beta-catenin stimulation mostly above about 4.2%, no sharp cut-off; inactive means mostly below about 10%; further: reference of the scale not given here). As to conditions: stronger effect = higher value.
The nature of test [3]: stimulators of insulin release from INS-1E, primary screen, cell-based, 5 mM glucose, NPC library (AID 1117329;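 active means compound raises insulin release from rat beta cells at 5 mM glucose, no numeric limit stated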; further: reference of the scale not given here). The conditions noted are these: rat INS-1E insulin secretion, at 10 µM, stronger effect = higher value.
Test [4] can be described thus: growth inhibition of GSK3B-pretreated HCT116 cells – cell-based, CellTiter-Glo, 0.2 to 20 µM (AID 1117336;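 active means compounds lowering colon cancer cell viability after pretreatment blocking the GSK3B kinase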). The conditions noted are these: HCT116 viability after GSK3B inhibitor, at 20 µM, stronger effect = higher value.
The nature of test [5]: inhibition of endothelial tube formation, primary screen, imaging, VEGF stimulated, CD31 staining, tube area, NPC library (AID 1117340;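 active means compound that reduces growth-factor-driven endothelial tube area in a mixed cell culture, no cutoff stated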). The conditions noted are these: VEGF-stimulated ADSC/ECFC co-culture, at 10 µM, stronger effect = higher value.
A short description of test [6]: glucagon-like peptide 1 release enhancers, primary assay, NCI-H716 cell line, NPC library (AID 1117341;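 active means compound raises GLP1 secretion from the human gut endocrine cells, with no numeric limit stated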; further: reference of the scale not given here). The conditions noted are these: NCI-H716 cells, at 10 µM, stronger effect = higher value.
A short description of test [7]: HCT116 colon cancer cell growth inhibition, primary screen, CellTiter-Glo luminescence, NPC library (AID 1117342;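 active means compounds that lower survival of HCT116 colon cancer cells in the luminescence readout, no numeric limit stated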). As to conditions: at 20 µM (top of the series).
Test [8] can be described thus: CellTiter-Glo luminescent readout of SW480 viability loss, NPC library primary (AID 1117343;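 active means compounds that lower viability of the colon cancer cells in the luminescence readout, with no numeric limit stated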). As to conditions: CellTiter-Glo luminescence; at 20 µM (top of the series).
Test [9] in a line: decreased DLD-1 cellular survival, CellTiter-Glo luminescent readout, NPC compound collection, primary HTS (AID 1117346;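 active means compounds that lower survival of DLD-1 colon cancer cells in the luminescence readout, no cutoff given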). The conditions noted are these: DLD-1 viability, CellTiter-Glo luminescence; at 20 µM (top of the series).
Test [10] has as its target 6-phosphogluconate dehydrogenase, decarboxylating (Homo sapiens) (UniProt P52209). Briefly: 6PGD enzyme inhibitors, primary screen, biochemical, human, recombinant enzyme, NADPH absorbance (AID 1159550;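 active means at least 20% inhibition of 6-phosphogluconate dehydrogenase activity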). As to conditions: recombinant 6PGD, NADPH absorbance 341 nm; at 10 µM; stronger effect = higher value.

Values joined by “and” are separate entries in the source; they are usually repeats but may differ in a detail not shown here. Equal entries are not always repeated. Active and inactive are the calls of the source. Unless noted, no stated cut-off is given here; in the data, active means parasite load remaining mostly below about 12% (no sharp cut-off); inactive means mostly above about 10%.

Sequence of 6-phosphogluconate dehydrogenase, decarboxylating (Homo sapiens) (P52209 whole entry, looked up): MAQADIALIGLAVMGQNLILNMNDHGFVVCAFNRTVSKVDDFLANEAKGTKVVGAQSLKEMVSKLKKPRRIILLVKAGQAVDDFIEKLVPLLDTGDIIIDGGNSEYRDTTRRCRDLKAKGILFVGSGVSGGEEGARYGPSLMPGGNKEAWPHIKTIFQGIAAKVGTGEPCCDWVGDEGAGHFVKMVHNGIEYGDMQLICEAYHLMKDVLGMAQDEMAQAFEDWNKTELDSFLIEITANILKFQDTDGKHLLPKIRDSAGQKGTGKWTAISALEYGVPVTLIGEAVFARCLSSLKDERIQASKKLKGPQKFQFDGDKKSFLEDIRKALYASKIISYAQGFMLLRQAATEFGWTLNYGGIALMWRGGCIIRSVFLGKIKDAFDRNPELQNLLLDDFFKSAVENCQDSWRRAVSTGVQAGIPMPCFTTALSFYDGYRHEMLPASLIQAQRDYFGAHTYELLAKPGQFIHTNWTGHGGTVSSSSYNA

As to `COc1ccc2cc1Oc1ccc(cc1)C[C@H]1c3c(cc4c(c3Oc3cc5c(cc3OC)CCN(C)[C@@H]5C2)OCO4)CCN1C`, the parasite load remaining in [1] was 105% (inactive). Besides, the viability in test [1] is 82.3%. Besides, the nuclear beta-catenin stimulation in test [2] (at 10 µM) is 64.7% (active); in test [2] (stimulation, at 2 µM), 7.1%. In addition, the insulin secretion stimulation in test [3] is 5.5% (inactive). In addition, the viability decrease in [4] was 98.1% (active). Also, the tube area decrease in test [5] is 108% (active). For the same compound, in test [6], the GLP1 secretion stimulation was 1.9% (inactive). In addition, in test [7], the inhibition of viability is 102% (active). Besides, the viability decrease (inhibition) is 123% (active) in test [8] and 87.3% (active) in test [9]. In addition, the inhibition in test [10] was -1.33% (inactive).
Consider `CC(=O)Nc1ccc(O)cc1`, for which, in [1], the parasite load remaining is 99.6% (inactive) and 108% (inactive) and 46.1% (inactive). Also, the viability in test [1] is 106% and 78.8% and 112%. For the same compound, the nuclear beta-catenin stimulation in test [2] (at 10 µM) was -0.4% (inactive); in [2] (stimulation, at 2 µM) it was -0.2%. For the same compound, the insulin secretion stimulation in [3] was -0.1% (inactive). Besides, in test [4], the viability decrease is 9.25% (inactive). The tube area decrease in [5] is -15.2% (inactive). In addition, in test [6], the GLP1 secretion stimulation is 1.9% (inactive). Besides, the inhibition of viability in test [7] is 1.2% (inactive). Also, the viability decrease (inhibition) in test [8] was 34.3% (inactive); in test [9] it was 3.3% (inactive). In test [10], the inhibition was 13.8% (inactive).
Take `CC(NCCC(c1ccccc1)c1ccccc1)c1ccccc1` (configuration not stated): the parasite load remaining in test [1] was -2.42% (inactive) and 196% (inactive) and 56% (inactive). In addition, in [1], the viability is 7.6% and 63.1% and 81.9%. Also, the nuclear beta-catenin stimulation in [2] (at 10 µM) was 27.6% (inactive); in test [2] (stimulation, at 2 µM), -0.2%. Besides, the insulin secretion stimulation in [3] is 4.5% (inactive). Also, in [4], the viability decrease was 99.5% (active). Also, the tube area decrease in test [5] is 15.4% (inactive). Moreover, the GLP1 secretion stimulation in test [6] was -2.1% (inactive). In addition, in test [7], the inhibition of viability is 99.3% (active). Further, the viability decrease (inhibition) was 102% (active) in test [8] and 89% (active) in test [9]. For the same compound, the inhibition in [10] is 4.5% (inactive).
On to `Oc1ccc(Cl)c2cccnc12`, for which the parasite load remaining in test [1] is 109% (inactive) and 39.2% (inactive). In test [1], the viability is 67.1% and 81.7%. Further, the nuclear beta-catenin stimulation in [2] (at 10 µM) was 26.2% (inactive); in test [2] (stimulation, at 2 µM), 2.1%. Besides, the insulin secretion stimulation in test [3] is -2.1% (inactive). Besides, the viability decrease in test [4] was 57.1% (active). Besides, in test [5], the tube area decrease is 11.9% (inactive). Moreover, the GLP1 secretion stimulation in [6] is -5.7% (inactive). In addition, the inhibition of viability in test [7] is 32.7% (inactive). For the same compound, the viability decrease (inhibition) in test [8] is 84.4% (active); in test [9] it was 43.6% (inactive). In test [10], the inhibition was 10.3% (inactive).
Take `OCC(O)CN1CCN(c2ccccc2)CC1` (configuration not stated): the parasite load remaining in test [1] is 36.8% (inactive) and 188% (inactive) and 98.1% (inactive). For the same compound, the viability in test [1] was 50.7% and 71.2% and 93.7%. The nuclear beta-catenin stimulation in [2] (at 10 µM) was -1.5% (inactive); in test [2] (stimulation, at 2 µM), 0.8%. Also, the insulin secretion stimulation in [3] is 0.6% (inactive). In addition, the viability decrease in test [4] was -6.6% (inactive). For the same compound, the tube area decrease in test [5] is -0.2% (inactive). In addition, in test [6], the GLP1 secretion stimulation is -1.1% (inactive). In addition, in test [7], the inhibition of viability was 4.03% (inactive). Further, the viability decrease (inhibition) was 29% (inactive) in test [8] and -12.9% (inactive) in [9]. For the same compound, the inhibition in test [10] is 8.41% (inactive).
With `C/C=C/c1ccc(OC)cc1`, in [1], the parasite load remaining is 163% (inactive) and 38.2% (inactive) and 65% (inactive). In addition, the viability in test [1] was 88.5% and 100% and 126%. For the same compound, the nuclear beta-catenin stimulation in test [2] (at 10 µM) is -1.7% (inactive); in test [2] (stimulation, at 2 µM) it was 2.3%. In addition, in test [3], the insulin secretion stimulation is 1.3% (inactive). In [4], the viability decrease is -5.7% (inactive). For the same compound, in test [5], the tube area decrease was 6.2% (inactive). In test [6], the GLP1 secretion stimulation is -1.8% (inactive). Besides, the inhibition of viability in test [7] is 10.8% (inactive). In addition, the viability decrease (inhibition) in test [8] was 20.9% (inactive); in test [9], -3.2% (inactive). Further, the inhibition in test [10] is 6.64% (inactive).
On to `CN1CCCN=C1COC(=O)C(O)(c1ccccc1)C1CCCCC1` (configuration not stated), for which the parasite load remaining in test [1] was 69.1% (inactive) and 57.9% (inactive). Also, the viability in [1] was 80.4% and 101%. Further, the nuclear beta-catenin stimulation was 3% (inactive) in test [2] (at 10 µM) and 1.9% in test [2] (stimulation, at 2 µM). Besides, the insulin secretion stimulation in test [3] was 16.3% (inactive). Further, the viability decrease in [4] was -83% (inactive). Also, the tube area decrease in test [5] was -29% (inactive). In test [6], the GLP1 secretion stimulation is 4.8% (inactive). In addition, the inhibition of viability in test [7] is 19.6% (inactive). Moreover, the values for the viability decrease (inhibition) in test [8] and in test [9] were 67.3% (active) and 33.9% (inactive), respectively. In test [10], the inhibition was 6.35% (inactive).
As to `OC(CCN1CCCCC1)(c1ccccc1)c1ccccc1`, the parasite load remaining in test [1] is 89.9% (inactive) and 126% (inactive). Moreover, the viability in [1] is 98.8% and 84.6%. The nuclear beta-catenin stimulation in test [2] (at 10 µM) is 0.4% (inactive); in test [2] (stimulation, at 2 µM), 2.1%. Also, the insulin secretion stimulation in test [3] is 60.4% (active). In addition, the viability decrease in test [4] is 12.2% (inactive). For the same compound, in test [5], the tube area decrease is 1.5% (inactive). Further, in [6], the GLP1 secretion stimulation was 3.3% (inactive). The inhibition of viability in [7] was 23.9% (inactive). Besides, the viability decrease (inhibition) in [8] was 27% (inactive); in test [9], 2.1% (inactive). The inhibition in [10] was 12.5% (inactive).
Regarding `CN1CCC(OC(c2ccccc2)c2ccccc2)CC1`, the parasite load remaining in test [1] was 97.1% (inactive) and 89.2% (inactive) and 61.4% (inactive). In [1], the viability is 96.1% and 75.8% and 94.2%. Further, the nuclear beta-catenin stimulation is 0.7% (inactive) in [2] (at 10 µM) and 1.6% in [2] (stimulation, at 2 µM). Besides, in test [3], the insulin secretion stimulation was 6.2% (inactive). Besides, the viability decrease in test [4] is -31.3% (inactive). For the same compound, the tube area decrease in test [5] was 13.8% (inactive). The GLP1 secretion stimulation in [6] was 4.2% (inactive). The inhibition of viability in test [7] is 35.4% (inactive). The viability decrease (inhibition) in test [8] was 37.7% (inactive); in test [9], -6.7% (inactive). The inhibition in test [10] is 10.6% (inactive).
Take `Cc1onc(-c2ccccc2)c1C(=O)N[C@@H]1C(=O)N2[C@@H]1SC(C)(C)[C@@H]2C(=O)O`: the parasite load remaining in test [1] was 27.2% (inactive). Besides, the viability in test [1] turned out to be 72.5%. Further, the nuclear beta-catenin stimulation was -2.3% (inactive) in test [2] (at 10 µM) and 0.5% in [2] (stimulation, at 2 µM). Further, the insulin secretion stimulation in [3] was 6.3% (inactive). In [4], the viability decrease was 0.4% (inactive). Further, in test [5], the tube area decrease is -1.6% (inactive). Also, the GLP1 secretion stimulation in [6] is -3.6% (inactive). Further, the inhibition of viability in [7] was 5.3% (inactive). For the same compound, the viability decrease (inhibition) in test [8] was -4.9% (inactive); in test [9], -3.8% (inactive). The inhibition in test [10] is 8.76% (inactive).
With `O=C(O)c1ccccc1OP(=O)(O)O`, the parasite load remaining in test [1] is 79.1% (inactive) and 102% (inactive). Moreover, in [1], the viability is 101% and 71.6%. For the same compound, the nuclear beta-catenin stimulation is 0.8% (inactive) in test [2] (at 10 µM) and 2.9% in test [2] (stimulation, at 2 µM). In addition, the insulin secretion stimulation in test [3] was 0.8% (inactive). The viability decrease in test [4] was -21.3% (inactive). The tube area decrease in test [5] was -18.8% (inactive). Also, the GLP1 secretion stimulation in [6] is 1.7% (inactive). In [7], the inhibition of viability is 1.07% (inactive). Besides, the viability decrease (inhibition) is 6.6% (inactive) in [8] and -7.1% (inactive) in test [9]. In addition, the inhibition in test [10] is -2.26% (inactive).
